Publication PMC4336329 (PLoS ONE, 2015)
The campaign covered roughly 310,000 compounds. About 14,000 (4.5%) showed an effect of 50% or more. Effects have a minus sign here. The sample holds strong results, similar compounds and a random draw of the others, so the mix is not that of the screen.

Molecular target: human ether-à-go-go-related gene (hERG) potassium channel (human, UniProt Q12809)
Test: primary screen, population patch clamp on CHO cells stably expressing hERG; higher = less effect of the substance
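Also: peak tail current of the secondary pulse compared with the same well before compound.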

Sequence of human ether-à-go-go-related gene (hERG) potassium channel (Q12809 whole entry, looked up): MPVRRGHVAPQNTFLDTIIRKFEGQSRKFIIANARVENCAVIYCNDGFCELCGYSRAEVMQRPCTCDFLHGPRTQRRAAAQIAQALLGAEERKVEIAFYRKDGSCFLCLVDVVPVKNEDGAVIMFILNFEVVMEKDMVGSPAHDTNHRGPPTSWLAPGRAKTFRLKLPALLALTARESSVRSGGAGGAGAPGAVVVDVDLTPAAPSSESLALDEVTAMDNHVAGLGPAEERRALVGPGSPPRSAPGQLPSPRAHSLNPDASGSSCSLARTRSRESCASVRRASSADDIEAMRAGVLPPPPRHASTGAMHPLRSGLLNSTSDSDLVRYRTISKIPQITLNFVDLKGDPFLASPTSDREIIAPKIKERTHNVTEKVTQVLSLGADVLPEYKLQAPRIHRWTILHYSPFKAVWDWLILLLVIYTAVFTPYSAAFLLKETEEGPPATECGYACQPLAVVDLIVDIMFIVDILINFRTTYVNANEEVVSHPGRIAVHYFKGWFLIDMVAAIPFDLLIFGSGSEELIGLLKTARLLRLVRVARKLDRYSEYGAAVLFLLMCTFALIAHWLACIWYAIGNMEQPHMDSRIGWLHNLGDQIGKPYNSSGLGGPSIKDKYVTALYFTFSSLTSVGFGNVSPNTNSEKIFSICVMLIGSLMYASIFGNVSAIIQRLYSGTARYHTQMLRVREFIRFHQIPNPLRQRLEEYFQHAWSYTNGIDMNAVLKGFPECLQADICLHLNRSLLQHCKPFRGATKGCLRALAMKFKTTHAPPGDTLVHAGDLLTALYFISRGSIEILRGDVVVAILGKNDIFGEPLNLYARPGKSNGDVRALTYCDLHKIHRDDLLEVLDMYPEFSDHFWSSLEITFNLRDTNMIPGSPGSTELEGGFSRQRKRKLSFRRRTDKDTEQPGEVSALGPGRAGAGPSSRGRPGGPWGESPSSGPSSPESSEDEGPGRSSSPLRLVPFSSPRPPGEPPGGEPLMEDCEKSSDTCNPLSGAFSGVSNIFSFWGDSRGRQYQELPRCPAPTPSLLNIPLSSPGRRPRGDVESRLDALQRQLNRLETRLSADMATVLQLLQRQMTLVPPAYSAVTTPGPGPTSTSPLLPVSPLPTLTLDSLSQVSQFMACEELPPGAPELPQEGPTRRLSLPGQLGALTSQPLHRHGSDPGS

Compound | hERG current change (%, negative = inhibition) at 10uM [%]
CCc1ccc(C(=O)COC(=O)CNC(=O)CNC(=O)Cc2ccccc2)cc1 | 9.36
CCN(CC)CCN(C(=O)c1ccc(C(=O)c2ccccc2)cc1)c1nc2cc3c(cc2s1)OCO3.Cl | -43.8
Cc1ccccc1NC(=S)N(Cc1cccs1)C1CCCC1 | 5.42
O=C(O)C(=O)O.c1ccc(-c2ccccc2OCCCCN2CCCCCC2)cc1 | -77.5
O=C(NCC1CCN(C(=O)c2ccc([N+](=O)[O-])cc2)CC1)c1ccc([N+](=O)[O-])cc1 | -71.3
Cc1cc(N2CCN(c3ccc(C(F)(F)F)cc3[N+](=O)[O-])CC2)c2ccccc2n1 | -88.9
COc1cccc(CN(C)C(=O)CCN(c2ccccc2)S(=O)(=O)c2ccc(C)cc2)c1OC | -30.4
Cl.OC(COCc1ccccc1)CN1CCCCC1 (stereo not shown) | 6.73
Cc1nn(-c2ccccn2)c2c1C(c1ccncc1)C1=C(CC(C)(C)CC1=O)N2 (stereo not shown) | -50.8
COc1ccc(C2C3=C(CC(C)(C)CC3=O)OC(N)=C2[N+](=O)[O-])cc1 (stereo not shown) | 8.74
Cc1cccc(CSc2nnc(CCNC(=O)OC(C)(C)C)o2)c1 | -7.22
CCN(Cc1cccs1)C(=O)c1cccc(S(=O)(=O)N2CCN(C)CC2)c1 | -14.1
COc1ccc(C)cc1NC(=O)C(c1ccccc1)N1CCNC(=O)C1 (stereo not shown) | -5.31
C=CCNC(=O)C1CC2Cn3c(nc4cc(C)c(C)cc43)C2N1C (stereo not shown) | -7.6
CC(NC(=O)Cn1cc2c(n1)CCCCC2)c1ccccc1 (stereo not shown) | 1.69
COC(=O)c1ccc2c(c1)S(=O)(=O)NC(=NCCCN1CCOCC1)S2.Cl | -1
CC(Oc1ccccc1)C(=O)N=C1SC2CS(=O)(=O)CC2N1Cc1ccc(F)cc1 (stereo not shown) | -24.6
COc1ccc(Cl)cc1NC(=S)NC(=O)c1ccco1 | -31.5
Cc1nc2ccccc2c2oc(C(=O)N3CCN(C(=O)c4ccco4)CC3)cc12 | -46.7
Cc1oc(C(C)(C)C)cc1C(N)=O | 12.7

Compound | hERG current change (%, negative = inhibition) at 10uM [%]
CCCC(=O)Nc1ccc(NC(=O)c2ccccn2)cn1 | -8.57
CCOC(=O)c1cnc2c(ccc3ccccc32)c1NCCCN(C)C | -47
O=C(NCCCn1ccnc1)/C(=C/c1ccccc1)NC(=O)c1ccccc1 | -70.3
CN(Cc1ccccc1)C(=O)c1oc(=O)c2ccccc2c1-c1ccccc1 | -13.1
O=C1CCCN1CCCNC(=S)Nc1ccc(Cl)cc1Cl | -65.5
CCCCC(CCC(=O)O)(C(=O)OCC)c1csc(Nc2ccc(C)cc2)n1 (stereo not shown) | -0.891
CCCn1c(SCc2ccc(Cl)cc2)nc2c1c(=O)[nH]c(=O)n2C | 0.36
CSCCC(NS(=O)(=O)c1ccccc1)C(=O)OCc1nc2ccsc2c(=O)[nH]1 (stereo not shown) | 2.87
CC(C)(C)NS(=O)(=O)c1cc(C(=O)O)ccc1Cl | 4.6
O=C(C[n+]1cc(-c2ccc(Br)cc2)n2c1CCCCC2)c1ccccc1.[Br-] | -9.11
CCN(CC)C(=O)c1cn(-c2cccc(OC)c2)c(=O)c2ccccc12 | 9.66
N#Cc1ccc(COC(=O)c2cnc(Cl)c(Cl)c2)cc1 | 8.12
CCCCNC(=O)c1nn2cc(Br)cnc2c1Br | -62.3
CCOc1ccc(C(=O)Nc2cc(-c3nc4ccccc4[nH]3)ccc2Cl)cc1[N+](=O)[O-] | -29.1
CCc1cc2cccc(C)c2nc1SCC(=O)NNC(=O)c1ccco1 | -0.00372
COC(=O)c1ccc2c(c1)S(=O)(=O)NC(=NCc1ccco1)S2 | -23.8
Cc1cccc2c1-c1sc(C(=O)NCCCN3CCC(C)CC3)cc1CO2 | -77.6
CCn1c(SCC(=O)Nc2ccccc2C)nnc1-c1ccccc1O | 1.99
Cc1ccc(CNC(=O)NC23CC4CC(CC(C4)C2)C3)cc1 | 7.24
O=c1[nH]c(SCc2cccc(Cl)c2)nc2[nH]ncc12 | 12.6

Compound | hERG current change (%, negative = inhibition) at 10uM [%]
O=C(c1ccc(Br)o1)N1CCN(c2ncccn2)CC1 | 0.956
CC(=O)c1ccc(NC(=O)C2CC2c2ccccc2)cc1 (stereo not shown) | 3.25
COc1cc(S(=O)(=O)NCc2ccc3c(c2)OCO3)ccc1Cl | -26.1
Cc1cc(C)cc(OCC(=O)N/N=C/c2ccco2)c1 | 37.4
Cc1ccc(Oc2ccc(/C=N/O)cn2)cc1 | -1.45
CCOC(=O)C1(CCCc2ccccc2)CCN(C(=O)c2cc(C)nn2CC)CC1 | -57.8
CN(c1ccc(OCC(=O)N2CCN(c3ccc(F)cc3)CC2)cc1)S(=O)(=O)c1cccs1 | -58.7
O=C(Cc1cccs1)Nc1nnc(SCC(=O)NC2CCCCC2)s1 | 7.84
CC(=O)Nc1ccc(C(=O)COC(=O)CCc2ccccc2)c(F)c1 | -2.03
COc1cccc(C(=O)C2CCCN(Cc3cccc(C)n3)C2)c1 (stereo not shown) | -53.4
Cc1ccc(C(c2sc3nc(C)nn3c2O)N2CCN(c3ccccc3)CC2)cc1 (stereo not shown) | -5.32
CCOC(=O)CN(C(=O)Cn1nnc(-c2ccc(C)cc2)n1)C(CC)C(=O)NC1CCCC1 (stereo not shown) | -8.67
CCc1ccc(Nc2nnc(SCC(=O)c3c(N)n(C4CC4)c(=O)[nH]c3=O)s2)cc1 | -17.7
CC(C)C1N=C2c3ccccc3N=C(SCC(=O)c3ccc(O)c(O)c3)N2C1=O (stereo not shown) | -23.1
Cc1nc2cc(NC(=O)N3CCC(c4ccccc4)C3)ccc2n1C (stereo not shown) | -52.4
COc1ccc(C2c3[nH]c4ccccc4c3C[C@H]3C(=O)N(c4ccccc4C(=O)NCCN4CCOCC4)C(=O)N23)cc1 (stereo partly shown) | -23.7
COC(=O)C1CCN(C(=O)c2cc(OC)c(OC)c(OC)c2)CC1 | 19.3
CN(C)CCN(CC1CCCN(Cc2ccccc2F)C1)C(=O)Cc1c(F)cccc1F (stereo not shown) | -9.05
